# Cruzain inh Det: inhibitors of Trypanosoma cruzi cruzain with detergent; hit rate 0.43% among 200,000; Potency, µM, for the others: max response, negative = inhibition, most hits filed as inhibitors; purified cruzain, Z-FR-AMC fluorescence, 0.01% Triton;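 also: plate controls were neutral wells for no effect and buffer without enzyme for full effect; nearly all actives have a fitted effect of over 40% in size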
# Target sequence (P25779 123-467 limits assumed): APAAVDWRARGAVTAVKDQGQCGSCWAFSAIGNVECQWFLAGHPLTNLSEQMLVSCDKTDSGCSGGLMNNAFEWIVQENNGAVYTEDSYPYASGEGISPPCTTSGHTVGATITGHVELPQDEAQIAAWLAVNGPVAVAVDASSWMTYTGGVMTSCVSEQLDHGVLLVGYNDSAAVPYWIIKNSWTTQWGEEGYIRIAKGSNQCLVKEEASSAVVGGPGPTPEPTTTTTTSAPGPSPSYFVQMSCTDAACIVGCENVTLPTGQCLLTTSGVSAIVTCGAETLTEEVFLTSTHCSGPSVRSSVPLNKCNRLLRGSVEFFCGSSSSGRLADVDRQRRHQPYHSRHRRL
#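 Steps: dispense cruzain (1.5 nM final) in acetate buffer pH 5.5 with DTT and 0.01% Triton X-100; pin-transfer compounds; incubate 15 min RT; add Z-FR-AMC (2 uM final); read fluorescence every 30 s, using the 60 s intensity change.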
# Cruzain noTriton: inhibitors of Trypanosoma cruzi cruzain without detergent; hit rate 2.3% among 200,000; AID 1476; Potency, µM, inactives show max response, negative = inhibition, actives largely listed as inhibitors; purified cruzain, Z-FR-AMC fluorescence, no detergent; P25779;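 also: plate controls were enzyme without inhibitor for no effect and buffer without enzyme for full effect; nearly all actives have a fitted effect of over 40% in size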
#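 Detergent-free condition (0.00005% Triton X-100) in acetate buffer pH 5.5 with DTT. 1.5 nM enzyme and compound were pre-mixed 15 min, then 2 uM Z-FR-AMC substrate added; reaction progress from fluorescence change between first and third reads (60 s).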
# An asterisk follows results filed as active; ? = inconclusive. Most compounds without a hit are left out; they make up all but 2.4% or so of the library. Calls follow the shape of the dose curve; as a rule, active = well fitted curve in the direction sought with a large enough effect; inconclusive = small, poorly fitted or top-dose-only effect, or another doubt; inactive = no such curve, though single readings can be large; an effect the other way counts as inactive or inconclusive. Potency is read from the fitted curve at half-maximal effect.
SMILES,Cruzain inh Det,Cruzain noTriton
Clc1ss/c(=N\c2ccccn2)c1Cl,1.0%,25.1µM*
COc1ccc(-c2cc(-c3ccccc3)nc(SCC(=O)Nc3ccccc3C)c2C#N)cc1,-1.1%,-5.7%
Cc1cc2oc3c(c(=O)c2cc1C)C(c1cccc(Br)c1)N(Cc1ccco1)C3=O (stereo not given),-3.1%,?
COc1ccc(C=O)cc1,7.7%,5.5%
CSCCC(NC(=O)C12CC3CC(CC(C3)C1)C2)C(=O)OCC(=O)c1ccc(C)cc1 (stereo not given),-1.7%,14.1%
Brc1cccc(-c2nnc(-c3ccccc3)o2)c1,-0.1%,-13.9%
CCc1ccc(CNC(=O)CCc2c(C)nn(-c3ccc(N4CCCC4)nn3)c2C)cc1,-3.4%,0.0%
C=C(C)Cn1c(CCNC(=O)CCC)nc2ccccc21,-2.3%,15.8µM*
CCOc1ccc(CCNC(=O)Cn2c(C)c3cnn(-c4ccccc4)c(=O)c3c2C)cc1,-5.0%,8.8%
CCOc1ccc(N2C(=O)C3C(c4ccccc4)=NN(c4ccccc4)C3C2=O)cc1 (stereo not given),-19.8%,20µM*
COC(=O)c1ccc(NC(=O)CC2C(=O)N(c3ccccc3)C(=O)N2Cc2ccc(F)cc2)cc1 (stereo not given),-4.2%,-6.2%
O=C(Cn1c(=O)oc2cc(S(=O)(=O)N3CCCC3)ccc21)NC1CCCc2ccccc21 (stereo not given),-10.7%,25.1µM*
CCCC(=O)OCc1cnc(C)c2oc(=O)c(C(=O)Nc3ccc(F)cc3C)cc12,-0.4%,-2.4%
CCn1c(SCC(=O)Nc2cc(C)ccc2F)nnc1-c1ccccc1O,-3.4%,3.3%
Cc1ccc(/C=N/NC(=O)c2cccc([N+](=O)[O-])c2)o1,-5.1%,2.1%
CCN(CC)CCN1CCn2c3c(c4cc(C)ccc42)CCCC31 (stereo not given),-8.4%,-4.0%
COCCn1ccc2c(OCC(=O)Nc3cccc(C(F)(F)F)c3)cccc2c1=O,-11.4%,?
CCc1cccc2sc(NC(=O)c3ccc(N4C(=O)CCC4=O)cc3)nc12,1.6%,7.94µM*
COCCOC(=O)c1c(C)oc2c1cc(NS(=O)(=O)c1ccc(Cl)c(C)c1)c1ccccc12,-4.3%,1.2%
Cc1cc(Nc2ccc(Br)cc2)nc(C)n1,-4.8%,-17.0%
Cc1ccc(C)n1NC(=O)c1ccc(Cl)cc1Cl,-2.1%,12.6µM*
COC(=O)COc1ccc2oc(-c3ccc(OC)cc3)cc(=O)c2c1,-1.2%,-8.0%
Brc1cc2c(cc1/C=N/Nc1nc3ccccc3s1)OCO2,-5.9%,20µM*
COc1ccccc1NC(=O)c1nc[nH]c1C(=O)Nc1ccccc1OC,4.8%,10µM*
O=C(CNc1ccccc1)N/N=C/c1ccc([N+](=O)[O-])cc1,-3.5%,-1.0%
SMILES,Cruzain inh Det,Cruzain noTriton
CCNc1ncc2ncc(=O)n(C[C@H]3CCCO3)c2n1,-14.6%,-14.5%
CC(=O)Nc1ccc(-c2cc(-c3ccc(NC(C)=O)cc3)nc(-c3ccccc3)n2)cc1,-4.5%,15.8µM*
COc1ccc(NC(=O)c2ccc3oc(=O)c(S(=O)(=O)c4ccc(C)cc4)cc3c2)cc1OC,2.8%,9.0%
O=[N+]([O-])c1ccc(CSc2nc3ccccc3[nH]2)cc1,-14.1%,-2.9%
CCOc1cc(-c2nc(-c3ccc(-c4ccc(C)cc4)nc3OC)no2)cc(OCC)c1OCC,-0.6%,-11.3%
Cc1ccccc1NC(=O)Cn1nc(-c2ccccc2)nc(Cc2ccccc2)c1=O,0.5%,-8.2%
COc1ccccc1NC(=O)C1=C(C)Nc2c(C(=O)Nc3cccc(C)c3)cnn2C1c1ccccc1C (stereo not given),-5.0%,?
CCN(CC)c1ccc(-c2nc(-c3ccco3)no2)cc1[N+](=O)[O-],-3.6%,15.8µM*
Cc1ccc2nc(NC(=O)c3cccc(-c4cc5ccccc5oc4=O)c3)sc2c1,-3.5%,10µM*
COc1cc(/C=C2\SC(=S)N(Nc3ccccc3)C2=O)cc(OC)c1OC,-1.1%,13.6%
Cc1ccc(NC(=O)N2CC3CCCN3c3ccccc32)cc1C (stereo not given),-16.6%,?
CCOC(=O)c1cccc(NC(=O)Cc2ccc(NC(=O)N3CCCCc4ccccc43)cc2)c1,-4.5%,0.4%
Cc1ccc(NC(=O)c2nn(C34CC5CC(CC(C5)C3)C4)cc2[N+](=O)[O-])cc1,-3.0%,?
COc1ccc(CC(=O)Nc2cc(-c3nc4cccnc4s3)ccc2C)cc1,-3.2%,?
O=C1c2ccccc2C(O)N1c1ccc(Cl)cc1 (stereo not given),-2.2%,-27.1%
COc1ccc(OC/C(O)=C(\C#N)c2nc3ccccc3[nH]2)cc1,-1.1%,25.1µM*
COc1cccc(C2CC(c3cccs3)=NN2C(=O)CSc2nc3ccccc3o2)c1OC (stereo not given),3.55µM*,?
COc1ccccc1NS(=O)(=O)c1cc(NC(=O)c2cccs2)ccc1N1CCCC1,-9.1%,?
Cc1ccc(C)c(CN2C(=O)c3ccccc3S(=O)(=O)c3ccc(C(=O)N4CCN(c5ccccc5)CC4)cc32)c1,-0.6%,-26.6%
c1ccc(-c2nnc(CSc3nc4ccccc4[nH]3)o2)cc1,-25.0%,12.6µM*
O=C(N[C@@]1(C(=O)O)C[C@@H]1c1ccccc1)c1ccccc1,-3.4%,12.0%
CCCCCn1c(CNC(=O)c2ccc(F)cc2)nc2ccccc21,-17.9%,16.3%
CCNc1ncc2nc(-c3cccc(C#N)c3)c(=O)n(CCC#N)c2n1,-2.5%,14.2%
O=[N+]([O-])c1ccc(N/N=C/c2ccc[nH]2)cc1,-24.4%,25.1µM*
Cc1cccc(/C=C\c2nc3ccccc3c(=O)[nH]2)c1,27.2%,?
SMILES,Cruzain inh Det,Cruzain noTriton
CNc1ncncc1-c1ccccc1CN(C)C,3.8%,1.5%
CCn1c(CCCNC(=O)c2cccs2)nc2ccccc21,3.2%,5.1%
CC(=O)c1cc(C)oc1C,0.6%,-3.0%
Cc1ccc(N(C(=O)Cn2nnc(-c3ccc(C)o3)n2)C(C(=O)NC2CCCC2)c2ccco2)cc1 (stereo not given),6.3%,25.1µM*
CCOc1ccc2nc(SCC(=O)Nc3ccc(F)cc3)nc(-c3ccccc3)c2c1,5.0%,-0.6%
COC(=O)c1ccccc1NC(=O)c1ccc(COc2ccccc2)o1,-12.3%,-16.9%
O=S(=O)(Nc1ncnc2sc3c(c12)CCC3)c1ccc2ccccc2c1,-4.6%,31.6µM*
Cc1cc(SCC(=O)NCc2ccccc2)nc(=O)[nH]1,-1.3%,11.7%
CCc1ccc(NC(=O)CSc2nnc(COc3ccc4c(c3)CCCC4)o2)cc1,5.0%,15.8µM*
c1ccc(Nc2ccc(Nc3ccccc3)cc2)cc1,-7.3%,2.3%
Cc1cc(NC(=O)CSc2nc(-c3ccco3)cc(C(F)(F)F)n2)no1,-3.9%,20µM*
COc1cc(-c2nc3nc(C)cc(C)n3c2Nc2ccc(Cl)cc2)ccc1O,-8.9%,?
COc1cccc(/C(O)=C/c2nc3ccc(C(=O)NCCc4ccc(Cl)cc4)cc3[nH]c2=O)c1,-7.1%,25.1µM*
O=C1c2[nH]nc(-c3ccccc3O)c2C(c2cccc(Br)c2)N1Cc1ccncc1 (stereo not given),0.4%,0.2%
CCCc1cc(=O)[nH]c(SCC(=O)c2cc(C)n(CCOC)c2C)n1,0.6%,6.2%
CC(=O)NCCNc1nc(-c2ccccc2Cl)nc2ccccc12,1.8%,-4.7%
O=[N+]([O-])c1ccc(N2CCN(S(=O)(=O)c3ccc(Cl)c(Cl)c3)CC2)cc1NCCN1CCOCC1,-5.0%,5.7%
Cc1ccc(NC(=O)Cn2c(=O)n(Cc3ccc4c(c3)OCO4)c(=O)c3ccccc32)cc1,-2.6%,4.6%
COC(=O)c1ccc(CNC(=O)c2ccc(COc3ccccc3)cc2)cc1,-2.2%,10µM*
Brc1ccc(-c2ccc(/C=N/Nc3nncc(-c4ccccc4)n3)o2)cc1,4.6%,-6.0%
Cc1ccc(C)n1NC(=O)c1ccc(Cl)cc1,1.2%,-3.9%
CCOC(=O)c1c(NC(=O)c2ccccc2)sc2c(O)c(CN(CC)CC)ccc12,-1.1%,15.8µM*
O=C(NCc1ccc2c(c1)CCN2C(=O)c1ccncc1)c1cccc(F)c1,-0.8%,8.8%
